# Measured values reported in PubChem BioAssay (NCATS).
# Records with an inconclusive call do not appear. A call without a number means that no potency is given here. Calls of active or inactive are those of the source. Unless noted, the call rests on the fitted dose curve; in most records, active means well fitted curve in the direction sought with a large enough effect; inconclusive means small, poorly fitted or top-dose-only effect, or another doubt; inactive means no such curve, though single readings can be large; an effect the other way counts as inactive or inconclusive.
# Key:
# [1] = AP1 Signaling Pathway (AID 357; active means well fitted curve in either direction with a large enough effect, not every such curve was filed as active;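 further: ME-180 reporter cells stimulated with EGF at its EC50 level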)
# Procedure, shortened: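 In this screen, ME-180 cells in Opti-MEM with 0.5% dialyzed FBS received EC50 EGF and compound titrations for 5 h. AP-1 reporter beta-lactamase was detected via CCF4 ratio, giving AC50 for positive and negative modulators.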
# [2] = Stat Signaling Pathway (AID 446; active means well fitted curve in either direction with a large enough effect, not every such curve was filed as active;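 further: ME-180 cervical cancer cells given 40 pM IL-6 alongside compound; SIE-controlled beta-lactamase reporter measured as 460/530 nm FRET emission ratio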)
# Procedure, shortened: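 Compound effects on IL-6-induced STAT reporter activity were measured in ME-180 cells. After overnight culture, cells were co-treated with 40 pM IL-6 for 5 hrs before beta-lactamase substrate loading at room temperature.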
# [3] = biological target: Glucocorticoid receptor (Homo sapiens) (UniProt P04150); experiment: GR-EFC Redistribution (AID 451; calls by dose curve; further: potency means the concentration at half of the fitted maximal effect); conditions: CHO-K1 GR-EFC translocation, beta-gal luminescence, 2 h
# Procedure, shortened: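 CHO-K1 cells stably expressing nuclear-localized β-gal enzyme acceptor and GR fused C-terminally to the enzyme donor fragment; ligand-driven nuclear translocation restores β-gal by complementation. Compounds titrated up to 46 uM final, 2 h at 37 °C; luminescence read.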
# [4] = biological target: Mitogen-activated protein kinase 10 (Mus musculus) (UniProt Q61831); experiment: JNK3 AlphaScreen Assay (AID 530; active means well fitted curve in either direction with a large enough effect, not every such curve was filed as active;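 further: kinase came from lysate of stimulated human HepG2 cells; signal reports phosphorylation of biotinylated GST-cJun 1-79 at Ser73 with 10 µM ATP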)
# Procedure, shortened: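 Biotinylated GST-cJun(1-79) served as substrate for JNK3 in HepG2 lysates stimulated with IL-1beta and TNF-alpha. ATP was 10 uM final, pH 7.6. Ser73 phosphorylation was quantified by AlphaScreen (680 nm excitation).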
# [5] = qHTS Assay for Lipid Storage Modulators (AID 1519; calls by dose curve); conditions: Drosophila S3 cells, BODIPY lipid droplet/cell ratio, laser cytometry, cells loaded with oleic acid
# Procedure, shortened: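 Cells seeded at 5,000 per well were treated with compounds over a concentration series and loaded with oleic acid (400 uM, as added). Lipid droplet fluorescence (488 nm excitation, 500-530 nm channel) was read by laser-scanning cytometry and normalized to 20 uM Triacsin C.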
# [6] = biological target: Glucocorticoid receptor (Homo sapiens) (UniProt P04150); experiment: GR-GFP Redistribution (AID 450;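 active means compounds whose dose series gives a full or clear partial fitted curve of increased nuclear translocation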; further: potency means the concentration at half of the fitted maximal effect); conditions: U2OS GR-GFP nuclear translocation, laser cytometry, 2 h
# [7] = biological target: 3',5'-cyclic-AMP phosphodiesterase 4B (Homo sapiens) (UniProt Q07343); experiment: qHTS Assay for Inhibitors of PDE-IV (AID 607; active means well fitted activation curve with a large enough effect in the main read-out, with a control signal flat, not every such curve was filed as active)
# Procedure, shortened: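 ACTOne HEK293 cells carry a modified cAMP-gated CNG channel and express endogenous PDE4; plated 1000 cells/well, compounds up to 22.9 uM final. Membrane-potential dye fluorescence (ex 535/em 590) was read; parental cells received 10 uM forskolin + 100 uM RO 20-1724.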
# [8] = biological target: Ubiquitin carboxyl-terminal hydrolase 1 (Homo sapiens) (UniProt O94782); experiment: Inhibitors of USP1/UAF1: Pilot qHTS (AID 504865);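 further: rhodamine fluorescence freed from ubiquitin-rhodamine substrate followed over time; top concentration of the series differs between compounds; nearly all actives have a fitted effect of over 35% in size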
# Procedure, shortened: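 1nM USP1/UAF1 + cpd, 15 min RT; start w/ Ub-Rho 150nM final; kinetic FL 480/540 nm, 6 reads q60 s. Buffer 50mM HEPES pH 7.8, 0.5mM EDTA, 1mM TCEP, 0.01% Tween-20, 0.1 mg/ml BSA.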
# [9] = biological target: ATP-dependent 6-phosphofructokinase (Trypanosoma brucei brucei) (UniProt O15648); experiment: qHTS Assay to Find Inhibitors of T. brucei phosphofructokinase: hit validation (AID 492961);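 further: luminescence reports ADP formed as PFK phosphorylates fructose-6-phosphate with ATP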
# Procedure, shortened: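 Percent activity derived from corrected luminescence, normalized between 0x and 1x enzyme controls, then fitted to concentration-response curves. Conditions: 1.25 nM PFK, 0.1 mM ATP, 0.5 mM F6P, 45 min RT.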
# [10] = biological target: Luciferin 4-monooxygenase (Photinus pyralis) (UniProt P08659); experiment: Biochemical firefly luciferase enzyme assay for NPC (AID 624030);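 further: purified P. pyralis luciferase at 10 nM with luciferin and ATP substrate; nearly all actives have a fitted effect of over 70% in size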
# Procedure, shortened: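 Counter-screen for direct inhibition of the luciferase enzyme by approved-drug library compounds, run at 10 nM enzyme in 50 mM Tris acetate (final). Luminescence was read within 5 min of enzyme-buffer addition and normalized to PTC124 versus DMSO (0%).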
# [11] = S16 Schwann cell PMP22 intronic element firefly luciferase assay (AID 624032); further: nearly all actives have a fitted effect of over 30% in size
# Procedure, shortened: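 Rat S16 Schwann cells stably carrying a PMP22 intronic element-driven Fluc reporter were seeded overnight, then exposed to compounds for 24 h at 37 °C. Luminescence was normalized to PTC124 (positive control) and DMSO (0% activity).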
# [12] = qHTS profiling for inhibitors of Plasmodium falciparum proliferation (AID 504749); further: nearly all actives have a fitted effect of over 60% in size; conditions: P. falciparum in erythrocytes, SYBR Green DNA, 72 h, at 12.8 µM (top of the series)
# Procedure, shortened: (§1)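 Fluorescence of SYBR Green-bound parasite DNA, read at 485/535 nm, served as the growth measure. Infected erythrocytes were cultured with compound 72 h; artemisinin (0.29 uM) and DMSO wells defined the normalization range.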
# AS120 = experiment: as above; conditions: P. falciparum in erythrocytes, SYBR Green DNA, 72 h; series mostly up to 12.8 µM
# Procedure, shortened: as §1
# C2A = experiment: as above; conditions: P. falciparum in erythrocytes, SYBR Green DNA, 72 h; series mostly up to 12.8 µM
# Procedure, shortened: as §1
# CP238 = experiment: as above; conditions: P. falciparum in erythrocytes, SYBR Green DNA, 72 h; series mostly up to 12.8 µM
# Procedure, shortened: as §1
# CP250 = experiment: as above; conditions: P. falciparum in erythrocytes, SYBR Green DNA, 72 h; series mostly up to 12.8 µM
# Procedure, shortened: as §1
# CP252 = experiment: as above; conditions: P. falciparum in erythrocytes, SYBR Green DNA, 72 h; series mostly up to 12.8 µM
# Procedure, shortened: as §1
# HB3 = experiment: as above; conditions: P. falciparum in erythrocytes, SYBR Green DNA, 72 h; series mostly up to 12.8 µM
# Procedure, shortened: as §1
# SC27B = experiment: as above; conditions: P. falciparum in erythrocytes, SYBR Green DNA, 72 h; series mostly up to 12.8 µM
# Procedure, shortened: as §1
# [13] = NFAT Signaling Pathway (AID 444; active means well fitted curve in either direction with a large enough effect, not every such curve was filed as active;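 further: carbachol stimulus at about its EC50 of 1 µM final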); conditions: Jurkat NFAT-bla M1, carbachol, beta-lactamase ratio, 5 h; at 17.2 µM (top of the series) unless noted
# Procedure, shortened: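 Jurkat cells carrying an NFAT-driven β-lactamase reporter and co-transfected muscarinic M1 receptor were treated with compound plus carbachol (1 uM final, an EC50 level) for 5 h at 37 °C. CCF4 loading followed for 1 h at RT; 460/530 nm ratio gave %activity.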
# [14] = measured here: cell count channel max response
# [15] = measured here: lipid channel max response
# Sequence of Glucocorticoid receptor (Homo sapiens) (P04150 whole entry, looked up, the tested form may be a part): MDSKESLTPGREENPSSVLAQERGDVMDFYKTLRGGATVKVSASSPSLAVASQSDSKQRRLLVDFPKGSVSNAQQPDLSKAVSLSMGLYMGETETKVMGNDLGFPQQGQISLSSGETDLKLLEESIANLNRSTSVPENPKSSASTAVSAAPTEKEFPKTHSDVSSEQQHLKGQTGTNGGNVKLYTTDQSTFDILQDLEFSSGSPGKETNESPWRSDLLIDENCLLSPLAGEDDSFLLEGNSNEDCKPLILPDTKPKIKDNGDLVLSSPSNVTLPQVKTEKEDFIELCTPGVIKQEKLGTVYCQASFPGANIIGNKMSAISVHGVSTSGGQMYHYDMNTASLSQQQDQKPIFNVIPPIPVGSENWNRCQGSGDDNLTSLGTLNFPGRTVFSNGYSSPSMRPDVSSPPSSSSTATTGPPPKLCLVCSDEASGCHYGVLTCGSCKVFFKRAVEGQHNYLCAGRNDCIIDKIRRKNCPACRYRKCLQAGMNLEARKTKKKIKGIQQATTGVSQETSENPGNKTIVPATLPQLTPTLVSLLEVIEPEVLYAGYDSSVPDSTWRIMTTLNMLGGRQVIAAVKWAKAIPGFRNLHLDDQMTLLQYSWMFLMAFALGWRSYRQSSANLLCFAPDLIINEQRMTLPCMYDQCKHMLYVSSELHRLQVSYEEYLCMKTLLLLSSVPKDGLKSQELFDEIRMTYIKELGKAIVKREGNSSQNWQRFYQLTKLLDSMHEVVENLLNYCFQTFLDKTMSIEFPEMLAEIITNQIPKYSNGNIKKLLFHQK
# Sequence of 3',5'-cyclic-AMP phosphodiesterase 4B (Homo sapiens) (Q07343 whole entry, looked up): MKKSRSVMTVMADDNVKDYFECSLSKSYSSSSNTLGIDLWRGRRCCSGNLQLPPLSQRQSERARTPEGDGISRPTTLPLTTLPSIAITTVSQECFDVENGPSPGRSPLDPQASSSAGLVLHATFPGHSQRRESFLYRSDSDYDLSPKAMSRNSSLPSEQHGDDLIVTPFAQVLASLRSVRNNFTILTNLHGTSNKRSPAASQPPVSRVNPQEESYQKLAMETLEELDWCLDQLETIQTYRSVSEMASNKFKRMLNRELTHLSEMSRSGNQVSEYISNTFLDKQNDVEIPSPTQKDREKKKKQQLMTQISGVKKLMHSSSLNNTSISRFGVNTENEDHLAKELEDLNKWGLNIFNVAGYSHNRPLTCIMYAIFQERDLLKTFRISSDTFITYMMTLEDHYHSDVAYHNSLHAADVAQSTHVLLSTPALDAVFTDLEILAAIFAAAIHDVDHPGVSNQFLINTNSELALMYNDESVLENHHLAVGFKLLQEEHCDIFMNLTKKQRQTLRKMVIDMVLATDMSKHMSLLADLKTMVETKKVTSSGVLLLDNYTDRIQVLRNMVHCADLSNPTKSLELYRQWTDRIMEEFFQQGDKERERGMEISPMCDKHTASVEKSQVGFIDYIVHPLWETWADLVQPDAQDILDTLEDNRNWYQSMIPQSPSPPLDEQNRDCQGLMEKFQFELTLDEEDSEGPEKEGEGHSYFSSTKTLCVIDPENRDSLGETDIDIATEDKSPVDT
# Sequence of Ubiquitin carboxyl-terminal hydrolase 1 (Homo sapiens) (O94782 whole entry, looked up): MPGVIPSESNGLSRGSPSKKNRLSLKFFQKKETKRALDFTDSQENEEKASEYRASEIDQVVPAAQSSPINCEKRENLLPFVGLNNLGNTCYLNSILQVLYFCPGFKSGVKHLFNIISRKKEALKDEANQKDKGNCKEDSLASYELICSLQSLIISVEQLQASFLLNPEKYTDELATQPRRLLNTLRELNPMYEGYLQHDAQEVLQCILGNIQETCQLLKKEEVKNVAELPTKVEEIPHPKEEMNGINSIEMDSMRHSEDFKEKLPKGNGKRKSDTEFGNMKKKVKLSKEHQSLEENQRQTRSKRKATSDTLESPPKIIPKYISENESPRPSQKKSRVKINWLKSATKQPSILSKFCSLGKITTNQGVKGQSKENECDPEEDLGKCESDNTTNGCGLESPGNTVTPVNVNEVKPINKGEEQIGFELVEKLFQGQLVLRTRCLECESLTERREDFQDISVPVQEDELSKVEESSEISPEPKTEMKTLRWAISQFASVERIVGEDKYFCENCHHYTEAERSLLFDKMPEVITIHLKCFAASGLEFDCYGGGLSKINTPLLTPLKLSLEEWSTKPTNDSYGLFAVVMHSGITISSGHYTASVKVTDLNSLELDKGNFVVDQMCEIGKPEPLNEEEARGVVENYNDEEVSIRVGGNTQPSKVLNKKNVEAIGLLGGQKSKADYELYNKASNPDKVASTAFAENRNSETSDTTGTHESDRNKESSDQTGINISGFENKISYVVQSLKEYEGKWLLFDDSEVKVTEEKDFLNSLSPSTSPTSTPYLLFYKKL
# Sequence of ATP-dependent 6-phosphofructokinase (Trypanosoma brucei brucei) (O15648 whole entry, looked up): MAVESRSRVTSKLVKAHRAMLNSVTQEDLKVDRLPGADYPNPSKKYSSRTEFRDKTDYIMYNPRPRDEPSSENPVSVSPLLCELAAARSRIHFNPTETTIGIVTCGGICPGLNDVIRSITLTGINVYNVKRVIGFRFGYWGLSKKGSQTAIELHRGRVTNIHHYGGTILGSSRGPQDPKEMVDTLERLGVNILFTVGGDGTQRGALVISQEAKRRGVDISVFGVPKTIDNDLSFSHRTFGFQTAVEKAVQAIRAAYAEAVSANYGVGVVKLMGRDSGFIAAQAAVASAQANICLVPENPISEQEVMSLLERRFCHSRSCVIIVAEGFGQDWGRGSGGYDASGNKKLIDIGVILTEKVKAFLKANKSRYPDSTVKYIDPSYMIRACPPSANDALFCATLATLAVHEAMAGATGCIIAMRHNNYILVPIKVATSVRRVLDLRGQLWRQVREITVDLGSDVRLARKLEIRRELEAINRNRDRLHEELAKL
# Sequence of Luciferin 4-monooxygenase (Photinus pyralis) (P08659 whole entry, looked up): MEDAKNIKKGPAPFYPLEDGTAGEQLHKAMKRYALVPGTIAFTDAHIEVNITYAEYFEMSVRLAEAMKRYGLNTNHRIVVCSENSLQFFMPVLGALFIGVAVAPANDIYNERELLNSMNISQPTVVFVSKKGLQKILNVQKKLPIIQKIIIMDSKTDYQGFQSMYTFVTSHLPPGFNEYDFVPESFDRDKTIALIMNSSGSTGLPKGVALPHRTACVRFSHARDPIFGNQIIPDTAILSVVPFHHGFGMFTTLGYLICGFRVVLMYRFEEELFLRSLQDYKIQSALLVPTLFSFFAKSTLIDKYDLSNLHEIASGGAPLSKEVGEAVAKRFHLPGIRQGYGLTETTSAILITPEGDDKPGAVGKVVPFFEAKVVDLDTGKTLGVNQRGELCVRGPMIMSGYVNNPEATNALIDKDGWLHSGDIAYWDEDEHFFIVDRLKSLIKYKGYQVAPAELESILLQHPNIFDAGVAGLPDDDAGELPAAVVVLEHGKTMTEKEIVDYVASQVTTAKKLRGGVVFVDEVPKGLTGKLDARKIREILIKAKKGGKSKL
compound,measurement,setting,value
O=C(c1cc(C(F)(F)F)cc(C(F)(F)F)c1)N1CCC[C@@]2(CCN(c3ccccn3)C2)C1,outcome,[1],inactive
same,outcome,[2],inactive
same,Potency,[3],> 46 µM (inactive)
same,Potency,[4],inactive
same,"activity change, negative = inhibition",[5]; at 57.5 µM (top of the series),-14.3% (inactive)
same,max response,[5]; [14],-3.88%
same,max response,[5]; [15],-16.6%
C[C@H](N)CCCC(C)(C)O,outcome,[1],inactive
same,outcome,[2],inactive
same,Potency,[6],> 20.6 µM (inactive)
same,Potency,[4],inactive
same,outcome,[7],inactive
same,"activity change, negative = inhibition",[5]; at 25.7 µM (top of the series),-0.344% (inactive)
same,max response,[5]; [14],0.317%
same,max response,[5]; [15],0.936%
same,Potency,[8],inactive
CN(C)CCO[C@@H](c1ccc(Cl)cc1)c1ccccn1,outcome,[1],inactive
same,outcome,[2],inactive
same,Potency,[6],> 20.6 µM (inactive)
same,Potency,[3],> 20.6 µM (inactive)
same,Potency,[4],inactive
same,outcome,[7],inactive
same,"activity change, negative = inhibition",[5]; at 25.7 µM (top of the series),-4.98% (inactive)
same,max response,[5]; [14],-21.7%
same,max response,[5]; [15],-26%
same,Potency,[8],inactive
C[C@H](C(=O)O)c1cccc(Oc2ccccc2)c1,outcome,[1],inactive
same,outcome,[2],inactive
same,Potency,[4],inactive
same,"activity change, negative = inhibition",[5]; at 25.7 µM (top of the series),0.849% (inactive)
same,max response,[5]; [14],0.75%
same,max response,[5]; [15],-2.59%
same,outcome,[9],inactive
same,Potency,[8],inactive
same,Potency,[10],inactive
same,Potency,[11],inactive
same,"activity, negative = inhibition",[12]; parasite line A,2.84% (inactive)
same,"activity, negative = inhibition",[12]; parasite line B,14.9% (inactive)
same,Potency,AS120,inactive
same,Potency,C2A,inactive
same,Potency,CP238,inactive
same,Potency,CP250,inactive
same,Potency,CP252,inactive
same,Potency,HB3,inactive
same,Potency,SC27B,inactive
C[C@@H]1[C@H](C)CC[C@@]2(C(=O)O[C@H]3O[C@@H](CO[C@H]4O[C@@H](CO)[C@@H](O[C@H]5O[C@@H](C)[C@@H](O)[C@@H](O)[C@@H]5O)[C@@H](O)[C@@H]4O)[C@@H](O)[C@@H](O)[C@@H]3O)CC[C@]3(C)C(=CC[C@H]4[C@@]5(C)C[C@@H](O)[C@@H](O)[C@](C)(CO)[C@@H]5CC[C@@]43C)[C@@H]12,outcome,[1],inactive
same,"activity change, negative = inhibition",[13],-1.63% (inactive)
same,outcome,[2],inactive
same,Potency,[6],> 20.6 µM (inactive)
same,Potency,[4],inactive
same,outcome,[7],inactive
same,"activity change, negative = inhibition",[5]; at 25.7 µM (top of the series),-3.24% (inactive)
same,max response,[5]; [14],-4%
same,max response,[5]; [15],-10.2%
COc1ccc(OC)c([C@H](O)CNC(=O)CN)c1,outcome,[1],inactive
same,"activity change, negative = inhibition",[13],-3.71% (inactive)
same,outcome,[2],inactive
same,Potency,[3],> 20.6 µM (inactive)
same,Potency,[4],inactive
same,outcome,[7],inactive
same,"activity change, negative = inhibition",[5]; at 25.7 µM (top of the series),0.926% (inactive)
same,max response,[5]; [14],0.279%
same,max response,[5]; [15],-0.25%
same,outcome,[9],inactive
same,Potency,[8],inactive
same,Potency,[10],inactive
same,Potency,[11],inactive
same,"activity, negative = inhibition",[12]; parasite line A,-3.94% (inactive)
same,"activity, negative = inhibition",[12]; parasite line B,1.53% (inactive)
same,Potency,AS120,inactive
same,Potency,C2A,inactive
same,Potency,CP238,inactive
same,Potency,CP250,inactive
same,Potency,CP252,inactive
same,Potency,HB3,inactive
same,Potency,SC27B,inactive
COCCOC(=O)C1=C(C)NC(C)=C(C(=O)OC(C)C)[C@H]1c1cccc([N+](=O)[O-])c1,outcome,[1],inactive
same,"activity change, negative = inhibition",[13],-10.3% (inactive)
same,outcome,[2],inactive
same,Potency,[6],> 20.6 µM (inactive)
same,Potency,[3],> 20.6 µM (inactive)
same,Potency,[4],inactive
same,outcome,[7],inactive
same,"activity change, negative = inhibition",[5]; at 25.7 µM (top of the series),-3.07% (inactive)
same,max response,[5]; [14],-5.25%
same,max response,[5]; [15],-6.94%
same,Potency,[8],inactive
